In PubChem BioAssay (NCATS) one finds Potency, outcome and IC50 (viability decrease) data, which are given here for 16 molecules.

Assay [1] in a line: qHTS Screen of the MIPE 4.0 Collection Against Ewings Sarcoma (TC32) (AID 1259256). Also: nearly all actives have a fitted effect of over 45% in size. Also: potency is read from the fitted curve at half-maximal effect. In a few lines:
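CellTiter-Glo luminescence after 48 h compound exposure (titration) gave viability; percent activity used DMSO-treated cells as no inhibition and medium-only wells as full inhibition. Cells grown in RPMI/5% FBS, dosed 4 h post-seeding.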
Background: Quantitative high-throughput screening tests each substance at several concentrations.

The nature of assay [2]: qHTS assay to identify small molecule inhibitors of chordoma cells - UCH-1 (AID 1259355). Also: nearly all actives have a fitted effect of over 55% in size. A digest of the protocol: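 Seed 800 cells per well; incubate overnight at 37 C, 5% CO2. Add test compounds (15 concentrations), then the auranofin–topoisomerase-agent combination. Incubate 48hr, add CellTiter-Glo, wait 30min, read luminescence.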
Assay [3] is described as follows: qHTS assay to identify small molecule inhibitors of chordoma cells - UCH-2 (AID 1259356). Also: series mostly up to about 46 µM.
Assay [4] can be described thus: P-glycoprotein substrates identified in KB-8-5-11 adenocarcinoma cell line, qHTS therapeutic library screen (AID 1346987). Also: nearly all actives have a fitted effect of over 65% in size. Also: potency is read from the fitted curve at half-maximal effect. In a few lines: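 P-gp-mediated resistance screen: KB-8-5-11 cells treated 72 h with compounds in dose-response. CellTiter-Glo viability.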
In assay [5] the target is Atrial natriuretic peptide receptor 1 (Homo sapiens) (UniProt P16066). Briefly: Natriuretic polypeptide receptor (hNpr1) antagonism - Pilot screen (AID 1347049; calls by dose curve;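 also: agonist-evoked cGMP luminescence read 20 min after hNppA addition; series mostly up to about 58 µM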). In a few lines: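 Readout is cGMP-driven firefly luciferase luminescence in HEK293 cells carrying hNpr1 and a PDE5-domain GloSensor, read before and 20 min after 0.1 nM hNppA stimulation. Cells had 2% substrate reagent for 2 h and test compound for 30 min.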
Chain of Atrial natriuretic peptide receptor 1 (Homo sapiens) (P16066 whole entry, looked up): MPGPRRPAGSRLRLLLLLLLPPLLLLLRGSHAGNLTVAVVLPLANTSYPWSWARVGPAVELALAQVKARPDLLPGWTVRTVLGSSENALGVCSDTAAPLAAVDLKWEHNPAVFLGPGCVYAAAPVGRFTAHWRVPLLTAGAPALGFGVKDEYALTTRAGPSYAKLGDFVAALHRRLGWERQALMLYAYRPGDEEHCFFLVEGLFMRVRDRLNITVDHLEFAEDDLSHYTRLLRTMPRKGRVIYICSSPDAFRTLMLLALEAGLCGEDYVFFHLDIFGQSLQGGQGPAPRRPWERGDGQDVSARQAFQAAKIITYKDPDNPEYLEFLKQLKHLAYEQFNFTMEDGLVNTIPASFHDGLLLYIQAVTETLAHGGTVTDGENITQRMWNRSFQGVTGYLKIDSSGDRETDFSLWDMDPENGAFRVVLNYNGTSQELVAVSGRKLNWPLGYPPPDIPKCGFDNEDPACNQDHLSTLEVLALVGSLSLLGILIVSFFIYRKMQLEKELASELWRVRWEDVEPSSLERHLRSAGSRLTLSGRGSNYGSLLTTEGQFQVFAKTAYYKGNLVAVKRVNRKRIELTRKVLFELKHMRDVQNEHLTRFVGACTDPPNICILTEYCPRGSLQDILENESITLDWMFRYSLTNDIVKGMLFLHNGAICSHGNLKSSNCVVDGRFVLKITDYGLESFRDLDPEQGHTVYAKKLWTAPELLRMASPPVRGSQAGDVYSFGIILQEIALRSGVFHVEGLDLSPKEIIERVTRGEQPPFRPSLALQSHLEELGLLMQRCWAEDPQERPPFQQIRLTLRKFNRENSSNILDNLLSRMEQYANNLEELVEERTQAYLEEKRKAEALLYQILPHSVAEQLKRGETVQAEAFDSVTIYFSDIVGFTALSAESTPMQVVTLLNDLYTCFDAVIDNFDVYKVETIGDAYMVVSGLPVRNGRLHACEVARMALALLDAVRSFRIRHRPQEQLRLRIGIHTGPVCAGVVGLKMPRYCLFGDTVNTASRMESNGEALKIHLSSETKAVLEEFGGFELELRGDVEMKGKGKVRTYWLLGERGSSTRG

Assay [6] has as its target Atrial natriuretic peptide receptor 2 (Homo sapiens) (UniProt P20594). As to the kind of experiment: Natriuretic polypeptide receptor (hNpr2) antagonism - Pilot subtype selectivity assay (AID 1347050; calls by dose curve). A digest of the protocol: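 Pilot selectivity screen against hNpr2: HEK293 cGMP-sensor cells are treated with LOPAC1280 compounds, then with hNppC peptide at 1 nM final. The cGMP-driven luminescence change over 20 min at room temperature is the read-out.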

The nature of assay [7]: NS1 protein of Zika virus - qHTS assay to identify small molecule inhibitors in human HEK 293 cells (AID 1347053). Also: series mostly up to about 46 µM; nearly all actives have a fitted effect of over 55% in size. A digest of the protocol: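 Following 20 h seeding, HEK 293 cells took compound, then 1 h later ZIKV MR766 (MOI = 0.5). Incubation ran 24 h at 37 C before TR-FRET detection of NS1; a drop in signal indicates inhibition.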
Assay [8] deals with Parathyroid hormone/parathyroid hormone-related peptide receptor (Homo sapiens) (UniProt Q03431). As to the kind of experiment: qHTS for PTHR1 Agonists: Optimization Screen against the NCGC LOPAC library (AID 1347079).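 Also: GloSensor cAMP luminescence in HEK-293 GP2 cells expressing human PTHR1 with IBMX.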 In a few lines: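 Compounds were tested across a qHTS titration. PTHR1-expressing GP2 cells report cAMP rises via GloSensor luminescence after 1 hr compound exposure at 37C with IBMX present.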
Chain of Parathyroid hormone/parathyroid hormone-related peptide receptor (Homo sapiens) (Q03431 whole entry, looked up): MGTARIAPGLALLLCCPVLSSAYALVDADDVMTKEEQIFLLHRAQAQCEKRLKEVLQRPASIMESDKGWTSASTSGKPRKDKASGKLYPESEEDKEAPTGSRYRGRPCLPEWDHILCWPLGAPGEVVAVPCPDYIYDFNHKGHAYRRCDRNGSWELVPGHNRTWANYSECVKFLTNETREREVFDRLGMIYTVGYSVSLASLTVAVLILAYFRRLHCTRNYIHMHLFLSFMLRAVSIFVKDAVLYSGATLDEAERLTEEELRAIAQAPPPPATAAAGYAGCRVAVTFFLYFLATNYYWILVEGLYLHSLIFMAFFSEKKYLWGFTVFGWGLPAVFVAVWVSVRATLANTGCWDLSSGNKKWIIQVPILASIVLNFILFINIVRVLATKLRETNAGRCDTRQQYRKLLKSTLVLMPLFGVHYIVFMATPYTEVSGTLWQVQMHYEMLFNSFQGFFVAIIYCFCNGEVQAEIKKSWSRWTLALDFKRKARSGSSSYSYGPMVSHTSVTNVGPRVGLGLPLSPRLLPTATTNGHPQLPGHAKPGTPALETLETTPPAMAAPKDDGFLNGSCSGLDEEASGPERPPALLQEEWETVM

A short description of assay [9]: qHTS of pediatric cancer cell lines to identify multiple opportunities for drug repurposing: Primary screen for TC32 cells (AID 1347089). Also: nearly all actives have a fitted effect of over 60% in size. A digest of the protocol:
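Luminescent CellTiter-Glo read-out of metabolically active TC32 cells after 48 h compound exposure. Primary: MIPE 11-point, 0.78 nM–46 µM; NPC 8-point, 0.59 nM–46 µM. Confirmatory: 11-point dilutions.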

Assay [10] can be described thus: Identifying Small Molecule Inhibitors of Pancreatic Cancer Stem Cells (A2780, Spheroid) (AID 1259357).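 Also: compound exposure lasted 48 h before the ATP luminescence read.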 Also: potency is read from the fitted curve at half-maximal effect. As to conditions: Potency: A2780 spheroid viability. A digest of the protocol: (§1)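 Pre-formed 14-day tumor spheroids or adherent cells dosed and incubated 48 h, 37C, 5% CO2. Viability assessed by CellTiter-Glo.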
The nature of assay [11]: Identifying Small Molecule Inhibitors of Pancreatic Cancer Stem Cells (SN12C, Adherent) (AID 1259358).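 Also: cell survival measured after 48 h of compound exposure.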 A digest of the protocol: (§2)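 Cytotoxicity read by CellTiter-Glo luminescence after 48 h compound exposure at 37C; percent activity scaled between DMSO-treated cells and cell-free wells. Spheroid formats used cells pre-formed 14 days in stem cell media on hydrogel.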
Assay [12] is described as follows: Identifying Small Molecule Inhibitors of Pancreatic Cancer Stem Cells (SN12C, Spheroid) (AID 1259360). Conditions: Potency: SN12C spheroid viability. In a few lines: as §1
Assay [13] can be described thus: Identifying Small Molecule Inhibitors of Pancreatic Cancer Stem Cells (A278, Adherent) (AID 1259361). Also: nearly all actives have a fitted effect of over 35% in size. A digest of the protocol: as §2
For assay [14], the target named is T1, Tyrosine-protein phosphatase non-receptor type substrate 1 (Homo sapiens) + Leukocyte surface antigen CD47 (Homo sapiens) (UniProt P78324+Q08722). As to the kind of experiment: CD47-SIRPalpha protein protein interaction - LANCE assay qHTS validation (AID 1347057; active = well fitted curve in the direction sought with a large enough effect in the signal ratio, with a control signal flat, not every such curve was filed as active; the % refers to the signal ratio; also: series mostly up to about 38 µM). In a few lines:
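First, His-tagged CD47 and Eu-labelled anti-His antibody met the compound for 30 min; next, site-specifically biotinylated SIRPalpha was added for 30 min; finally streptavidin-APC was added before reading the TR-FRET ratio.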
A general note: Time-resolved FRET reads energy transfer from a long-lived donor to a nearby acceptor.

The target in assay [15] is T1, Tyrosine-protein phosphatase non-receptor type substrate 1 (Homo sapiens) + Leukocyte surface antigen CD47 (Homo sapiens). As to the kind of experiment: CD47-SIRPalpha protein protein interaction - HTRF assay qHTS validation (AID 1347058; active = well fitted curve in the direction sought with a large enough effect in the signal ratio, not every such curve was filed as active; the % refers to the signal ratio;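 also: recombinant soluble extracellular CD47 with His tag and biotinylated SIRPalpha domains; series mostly up to about 38 µM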). A digest of the protocol: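 TR-FRET read (Ch1/Ch2 ratio) of soluble extracellular CD47 and Avi-biotinylated SIRPalpha domains in PBS pH 7.4 with 0.05% IGEPAL; 7-point compound titration. Sequential 30 min room-temperature steps; non-biotinylated SIRPalpha as control inhibitor.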

Assay [16] has the same target. Briefly: CD47-SIRPalpha protein protein interaction - Alpha assay qHTS validation (AID 1347059).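 Also: bead proximity luminescence from CD47 binding SIRPalpha after compound preincubation with SIRPalpha.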 In a few lines: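 Binding is measured by AlphaScreen proximity: Ni-NTA acceptor beads capture His-CD47, streptavidin donor beads capture biotin-SIRPalpha. Each of three additions (SIRPalpha with compound, CD47, beads) incubates 30 min at room temperature protected from light.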

The nature of assay [17]: Natriuretic polypeptide receptor (hNpr1) antagonism - Pilot counterscreen GloSensor control cell line (AID 1347045; calls by dose curve; also: series mostly up to about 38 µM). A digest of the protocol:
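This counterscreen uses HEK293 cells expressing the GIP/pGS-40F cGMP biosensor. Compound-treated cells are challenged with 50 uM sodium nitroprusside, and the luciferase signal is compared before and after stimulation.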

Assay [18] in a line: P-glycoprotein substrates identified in KB-3-1 adenocarcinoma cell line, qHTS therapeutic library screen (AID 1346986). Also: nearly all actives have a fitted effect of over 60% in size. A digest of the protocol:
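Counter-screen: cherry-picked hits retested in the KB pair and in HEK-293 pcDNA/MDR-19 cells ± tariquidar. Primary screen used 72 h CellTiter-Glo viability in KB-3-1 and KB-8-5-11.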

A short description of assay [19]: Identifying Small Molecule Inhibitors of Pancreatic Cancer Stem Cells (Panc1, Adherent) (AID 1259362).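 Also: compound exposure lasted 48 h before the viability read.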 As to conditions: Potency: viability. A digest of the protocol: as §1

Structures are written as SMILES. Where “and” joins values, the source holds several entries; their conditions need not be identical. Equal values may be shown once. Results filed as inconclusive are left out. Calls of active or inactive are those of the source. Unless noted, calls follow the shape of the dose curve; as a rule, active = well fitted curve in the direction sought with a large enough effect; inconclusive = small, poorly fitted or top-dose-only effect, or another doubt; inactive = no such curve, though single readings can be large; an effect the other way counts as inactive or inconclusive.

Chain of Atrial natriuretic peptide receptor 2 (Homo sapiens) (P20594 whole entry, looked up): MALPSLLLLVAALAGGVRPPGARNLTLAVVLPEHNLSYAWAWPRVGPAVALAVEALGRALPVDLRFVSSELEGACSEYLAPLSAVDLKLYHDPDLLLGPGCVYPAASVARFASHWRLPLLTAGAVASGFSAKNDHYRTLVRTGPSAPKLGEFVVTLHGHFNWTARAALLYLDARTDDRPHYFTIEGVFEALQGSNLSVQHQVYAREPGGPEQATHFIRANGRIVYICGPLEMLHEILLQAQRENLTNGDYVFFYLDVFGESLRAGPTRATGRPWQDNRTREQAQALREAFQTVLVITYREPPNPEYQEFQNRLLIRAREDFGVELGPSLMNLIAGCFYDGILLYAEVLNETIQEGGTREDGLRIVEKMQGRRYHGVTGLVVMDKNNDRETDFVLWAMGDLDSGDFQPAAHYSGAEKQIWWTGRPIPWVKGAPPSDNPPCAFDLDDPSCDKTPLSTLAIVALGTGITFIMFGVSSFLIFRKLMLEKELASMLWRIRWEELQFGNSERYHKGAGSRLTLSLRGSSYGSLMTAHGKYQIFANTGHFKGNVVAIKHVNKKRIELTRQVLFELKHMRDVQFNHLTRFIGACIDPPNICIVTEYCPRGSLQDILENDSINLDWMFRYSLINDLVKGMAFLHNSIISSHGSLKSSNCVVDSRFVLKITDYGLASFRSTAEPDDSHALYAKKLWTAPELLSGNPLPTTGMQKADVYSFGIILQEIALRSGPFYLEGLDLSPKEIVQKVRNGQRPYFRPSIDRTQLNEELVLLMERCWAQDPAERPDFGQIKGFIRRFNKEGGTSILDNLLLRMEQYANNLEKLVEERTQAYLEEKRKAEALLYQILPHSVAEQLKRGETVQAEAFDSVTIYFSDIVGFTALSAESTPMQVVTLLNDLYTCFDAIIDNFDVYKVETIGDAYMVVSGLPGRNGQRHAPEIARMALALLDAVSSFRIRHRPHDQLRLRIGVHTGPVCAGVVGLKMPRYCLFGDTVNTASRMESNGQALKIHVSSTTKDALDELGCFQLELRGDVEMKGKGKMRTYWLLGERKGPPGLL
T1 sequence (P78324 whole entry, looked up): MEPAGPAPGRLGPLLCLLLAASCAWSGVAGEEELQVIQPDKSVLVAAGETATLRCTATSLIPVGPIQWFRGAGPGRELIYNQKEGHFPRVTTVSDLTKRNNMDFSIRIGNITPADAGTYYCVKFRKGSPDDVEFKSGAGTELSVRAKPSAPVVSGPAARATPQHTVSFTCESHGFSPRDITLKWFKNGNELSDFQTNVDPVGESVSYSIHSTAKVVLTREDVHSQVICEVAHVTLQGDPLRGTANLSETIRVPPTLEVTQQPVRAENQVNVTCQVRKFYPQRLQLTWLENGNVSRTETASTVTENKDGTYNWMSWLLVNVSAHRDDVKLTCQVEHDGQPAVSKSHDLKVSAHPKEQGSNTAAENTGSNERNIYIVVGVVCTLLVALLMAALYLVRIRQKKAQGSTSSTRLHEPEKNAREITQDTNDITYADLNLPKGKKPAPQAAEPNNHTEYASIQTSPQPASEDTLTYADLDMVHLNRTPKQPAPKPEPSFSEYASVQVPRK
T1 sequence (Q08722 whole entry, looked up): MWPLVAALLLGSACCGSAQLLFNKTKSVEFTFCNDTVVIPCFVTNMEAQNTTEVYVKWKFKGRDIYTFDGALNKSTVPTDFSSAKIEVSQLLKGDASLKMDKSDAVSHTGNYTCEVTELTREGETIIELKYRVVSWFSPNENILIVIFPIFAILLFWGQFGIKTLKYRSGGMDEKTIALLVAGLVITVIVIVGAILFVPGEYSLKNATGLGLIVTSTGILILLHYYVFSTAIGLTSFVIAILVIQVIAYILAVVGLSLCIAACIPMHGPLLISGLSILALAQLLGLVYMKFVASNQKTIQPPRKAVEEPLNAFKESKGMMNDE

On to `Cc1ccc(N(CC2=NCCN2)c2cccc(O)c2)cc1`, for which the Potency in [1] was 16.6 µM (active). Besides, the Potency entry in assay [2], in assay [4], in [6], in assay [7] and in assay [9] was “inactive” in each case. Further, the outcome in assay [3], in assay [5] and in assay [8] was inactive.

For the molecule `O=c1ncn2nc(Sc3ccc(F)cc3F)ccc2c1-c1c(Cl)cccc1Cl`, the Potency result in [1], in assay [11], in assay [4], in [7] and in assay [9] was “inactive” in each case. In [10], the Potency is 14.8 µM (active).

Consider `N#Cc1ccc(C(c2ccc(C#N)cc2)n2cncn2)cc1`, for which the Potency in assay [1] is 14.8 µM (active). The molecule was classed as inactive in assay [3]. Besides, the Potency result in [10], in assay [11], in assay [12], in assay [4], in [7] and in assay [9] was “inactive” in each case. For the same molecule, the IC50 (viability decrease) entry in assay [13] is “inactive”.

`O=C(C1CC1)N1CC[C@@H](Cn2c(-c3ccc(-c4ccc5occc5c4)cc3)nc3cnccc32)C1`: the Potency result in assay [1], in assay [4] and in assay [9] was “inactive” throughout. The Potency in [10] was 0.469 µM (active).

With `COc1ccc(COc2cc3oc(=O)c4cc(C(C)O)ccc4c3cc2OC)cc1` (stereo not given), the Potency in [1] was 20.9 µM (active); in [4], 8.33 µM (active) and 3.66 µM (active). Further, the Potency result in [10], in [11], in [12], in [7] and in assay [9] was “inactive” throughout.

On to `COc1ccc(-c2ccc3c(N4CCOC[C@H]4C)nc(N4CCOC[C@H]4C)nc3n2)cc1CO`, for which the Potency was 0.0264 µM (active) in [1], 0.0187 µM (active) in assay [10] and 13.2 nM (active) in assay [4].

As to `CC(C)(Sc1ccc(CCN(CCCCC2CCCCC2)C(=O)NC2CCCCC2)cc1)C(=O)O`, in [1], the Potency is 18.7 µM (active). The Potency entry in [11], in assay [12], in [4], in [6], in [7] and in assay [9] was “inactive” in each case. In addition, the IC50 (viability decrease) result in assay [13] was “inactive”. Moreover, the molecule was classed as inactive in assay [5], in [14], in assay [15], in assay [16] and in assay [8].

As for `Nc1nc2c(ncn2COCCO)c(=O)[nH]1`, the Potency result in assay [1], in assay [2], in assay [6] and in assay [7] was “inactive” throughout. Besides, the result in [3], in assay [17], in assay [15], in assay [16] and in assay [8] was inactive.

Consider `N[C@@H]1CONC1=O`, for which the Potency result in assay [1], in assay [2], in assay [6], in assay [7] and in assay [9] was “inactive” in each case. Besides, the molecule was called inactive in assay [3], in [17], in assay [5], in assay [15], in assay [16] and in [8].

Consider `Cc1[nH]c(=O)c(C#N)cc1-c1ccncc1`, for which the Potency result in assay [1], in [2], in assay [4], in assay [6] and in assay [7] was “inactive” each time. Also, the outcome in assay [3], in [5], in assay [16] and in assay [8] was inactive.

Regarding `N=c1nc(N2CCCCC2)cc(N)n1O`, the Potency result in assay [1], in [2], in assay [6] and in [7] was “inactive” each time. For the same molecule, the call in assay [3], in assay [5] and in [8] was inactive.

Consider `CCCc1nn(C)c2c(=O)[nH]c(-c3cc(S(=O)(=O)N4CCN(C)CC4)ccc3OCC)nc12`, for which the Potency is 5.26 µM (active) in assay [1] and 13200 nM (active) in assay [4]. In addition, the outcome in [3] and in assay [16] was inactive. Moreover, the Potency entry in assay [12], in assay [18], in assay [7] and in assay [9] was “inactive” in each case.

With `Oc1ccc(C2CNCCc3c2cc(O)c(O)c3Cl)cc1` (stereo not given), the Potency result in assay [1], in assay [2], in assay [6], in assay [7] and in assay [9] was “inactive” in each case. Besides, the molecule was called inactive in [3], in assay [17], in assay [5], in assay [15], in assay [16] and in assay [8].

Turning to `NS(=O)(=O)c1cc2c(cc1Cl)NC=NS2(=O)=O`, the Potency entry in assay [1], in assay [2], in assay [4], in assay [6], in assay [7] and in assay [9] was “inactive” throughout. Also, the outcome in assay [3], in [5], in assay [15], in assay [16] and in assay [8] was inactive.

For `Cc1n[nH]c(C)c1Cc1sc2c(c1C(=O)N1C[C@H](O)CO1)c(=O)n(C)c(=O)n2CC(C)C`, in assay [1], the Potency was 0.105 µM (active). Besides, the Potency entry in [10], in assay [12], in assay [4] and in assay [7] was “inactive” each time.

In the case of `CNC(=O)c1ccc(N2C(=S)N(c3ccc(C#N)c(C(F)(F)F)c3)C(=O)C2(C)C)cc1F`, the Potency result in assay [1], in assay [11], in [19], in [4], in assay [7] and in assay [9] was “inactive” each time. In assay [10], the Potency was 0.166 µM (active). Moreover, in [13], the IC50 (viability decrease) was 23.5 µM (active).
